According to PubChem BioAssay (NCI):
Several values for one entry are separate records, joined by “and”; a condition that tells them apart may be missing. Equal entries are not always repeated. About 83,000 compounds went through this panel and 20% of them were active in at least one assay; those are over-represented in the sample as a whole.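 Assay: single dose, 48 h. Readout: percent growth (0 = no net growth; negative = cell death). Active: <10.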 Activity calls are given as the source filed them.

Key:
Assay in all cases: NCI-60 one-dose screen, 48 h (100 = growth as untreated, 0 = no growth, -100 = all killed)
Conditions in all cases: 10 µM unless noted
MOLT-4 leukemia = tested on: MOLT-4 leukemia
SR leukemia = tested on: SR leukemia
RPMI-8226 leukemia = tested on: RPMI-8226 leukemia
OVCAR-8 ovarian = tested on: OVCAR-8 ovarian
OVCAR-5 ovarian = tested on: OVCAR-5 ovarian
OVCAR-4 ovarian = tested on: OVCAR-4 ovarian
SK-OV-3 ovarian = tested on: SK-OV-3 ovarian
IGROV1 ovarian = tested on: IGROV1 ovarian
OVCAR-3 ovarian = tested on: OVCAR-3 ovarian
HS 578T breast = tested on: HS 578T breast
NCI/ADR-RES ovarian = tested on: NCI/ADR-RES ovarian
T-47D breast = tested on: T-47D breast
BT-549 breast = tested on: BT-549 breast
MDA-MB-435 melanoma = tested on: MDA-MB-435 melanoma
SW-620 colon = tested on: SW-620 colon
MCF7 breast = tested on: MCF7 breast
HCT-116 colon = tested on: HCT-116 colon
KM12 colon = tested on: KM12 colon
HCC-2998 colon = tested on: HCC-2998 colon

Measured: growth

O=NN1CCCCC1
inactive: MOLT-4 leukemia 115% | SR leukemia 106% | RPMI-8226 leukemia 114% | OVCAR-8 ovarian 111% | OVCAR-5 ovarian 104% | OVCAR-4 ovarian 110% | SK-OV-3 ovarian 107% | IGROV1 ovarian 116% | OVCAR-3 ovarian 112% | HS 578T breast 97.3% | NCI/ADR-RES ovarian 110% | T-47D breast 102% | BT-549 breast 104% | MDA-MB-435 melanoma 118% | SW-620 colon 107% | MCF7 breast 90.8% | HCT-116 colon 108% | KM12 colon 104%

C=CC[PH+](c1ccccc1)c1ccccc1.C=CC[PH+](c1ccccc1)c1ccccc1.[Pt+2].[S-]c1ncccn1.[S-]c1ncccn1
active: MOLT-4 leukemia 7.91% | RPMI-8226 leukemia 0.618% | OVCAR-8 ovarian 1.96% | OVCAR-3 ovarian -24.5% | T-47D breast 2% | MDA-MB-435 melanoma -48.1% | SW-620 colon -4.87% | HCT-116 colon -43.8%
inactive: SR leukemia 13.5% | OVCAR-5 ovarian 14.3% | OVCAR-4 ovarian 17.6% | SK-OV-3 ovarian 96.3% | IGROV1 ovarian 16.3% | HS 578T breast 61.6% | NCI/ADR-RES ovarian 39.6% | BT-549 breast 64% | MCF7 breast 17.2% | HCC-2998 colon 97.5% | KM12 colon 76.7%

COc1cc2c(c(OC)c1OC)-c1ccc(O)cc1[C@@H](NC(C)=O)CC2
11.1% (inactive) and -2.64% (active): NCI/ADR-RES ovarian
34.5% (inactive) and -8.23% (active): MOLT-4 leukemia
11.5% (inactive) and 8.19% (active): HCC-2998 colon
inactive: OVCAR-8 ovarian 15.7% and 11.1% | OVCAR-5 ovarian 33.2% and 41.1% | OVCAR-4 ovarian 19.3% | HS 578T breast 50.4% and 29.5% | T-47D breast 56.4% and 64%
15.1% (inactive) and 6.46% (active): MCF7 breast
25% (inactive) and -17.7% (active): RPMI-8226 leukemia
active: SK-OV-3 ovarian 8.01% and 6.47% | IGROV1 ovarian -24.2% and 8.32% | OVCAR-3 ovarian -39.1% and -30.9% | BT-549 breast 8.27% | MDA-MB-435 melanoma -27.7% and -47.4% | HCT-116 colon 6.62% and 4.98% | KM12 colon -17.3% and -32.3%
15.1% (inactive) and -4.87% (active): SR leukemia

CC(Oc1ccc(-c2ccccc2)cc1)C(=O)O (stereo not given)
inactive: MOLT-4 leukemia 104% | SR leukemia 106% | RPMI-8226 leukemia 101% | OVCAR-8 ovarian 103% | OVCAR-5 ovarian 108% | OVCAR-4 ovarian 101% | SK-OV-3 ovarian 105% | IGROV1 ovarian 103% | OVCAR-3 ovarian 111% | HS 578T breast 110% | NCI/ADR-RES ovarian 104% | T-47D breast 98.4% | BT-549 breast 106% | MDA-MB-435 melanoma 102% | SW-620 colon 102% | MCF7 breast 103% | HCT-116 colon 98.5% | KM12 colon 107%

N#CC(C#N)=C(C#N)C#N
inactive: MOLT-4 leukemia 102% | SR leukemia 105% | RPMI-8226 leukemia 101% | OVCAR-8 ovarian 96% | OVCAR-5 ovarian 101% | OVCAR-4 ovarian 104% | SK-OV-3 ovarian 109% | IGROV1 ovarian 108% | OVCAR-3 ovarian 107% | HS 578T breast 103% | NCI/ADR-RES ovarian 110% | T-47D breast 95.8% | BT-549 breast 104% | MDA-MB-435 melanoma 107% | MCF7 breast 98.1% | HCT-116 colon 102% | HCC-2998 colon 110% | KM12 colon 108%

C/C=C(/C)C(=O)O[C@H]1CC[C@@]2(C)[C@@H]3CC[C@H]4[C@]5(O)C[C@H](O)[C@@]6(O)[C@@H](CN7C[C@@H](C)CC[C@H]7[C@@]6(C)O)[C@]5(O)C[C@@]42O[C@@]13O
inactive: MOLT-4 leukemia 112% | SR leukemia 97.4% | RPMI-8226 leukemia 113% | OVCAR-8 ovarian 91.9% | OVCAR-5 ovarian 103% | OVCAR-4 ovarian 102% | SK-OV-3 ovarian 118% | IGROV1 ovarian 49.3% | OVCAR-3 ovarian 120% | HS 578T breast 116% | NCI/ADR-RES ovarian 111% | T-47D breast 118% | MDA-MB-435 melanoma 108% | SW-620 colon 111% | MCF7 breast 98.3% | HCT-116 colon 47.5% | HCC-2998 colon 137% | KM12 colon 122%

O=C(NC(Cl)=C(Cl)Cl)P(=O)(c1ccccc1)c1ccccc1
inactive: MOLT-4 leukemia 87.1% | SR leukemia 88.3% | RPMI-8226 leukemia 101% | OVCAR-8 ovarian 126% | OVCAR-5 ovarian 105% | OVCAR-4 ovarian 101% | SK-OV-3 ovarian 107% | IGROV1 ovarian 95% | OVCAR-3 ovarian 115% | HS 578T breast 113% | NCI/ADR-RES ovarian 107% | T-47D breast 105% | BT-549 breast 109% | MDA-MB-435 melanoma 92% | SW-620 colon 112% | MCF7 breast 97.3% | HCT-116 colon 106% | HCC-2998 colon 114% | KM12 colon 106%

COc1ccc2c(c1)c(-c1nc(-c3cn(C)c4ncccc34)cs1)cn2CCCCN1CCOCC1
active: MOLT-4 leukemia -15.6% | SR leukemia -5.63% | RPMI-8226 leukemia -18.1% | MDA-MB-435 melanoma -83.4% | SW-620 colon -77.1% | HCC-2998 colon 7.68% | KM12 colon -5.62%
inactive: OVCAR-8 ovarian 48.5% | OVCAR-5 ovarian 56.9% | OVCAR-4 ovarian 60.2% | SK-OV-3 ovarian 79.7% | IGROV1 ovarian 67.8% | OVCAR-3 ovarian 50.8% | HS 578T breast 18.8% | NCI/ADR-RES ovarian 59.6% | T-47D breast 64.5% | BT-549 breast 76.8% | MCF7 breast 15.1% | HCT-116 colon 11.4%

CC(=O)Cc1ccc2c(c1)OCO2
inactive: MOLT-4 leukemia 121% | SR leukemia 122% | RPMI-8226 leukemia 113% | OVCAR-8 ovarian 96.6% | OVCAR-5 ovarian 94% | OVCAR-4 ovarian 135% | SK-OV-3 ovarian 107% | IGROV1 ovarian 111% | OVCAR-3 ovarian 110% | HS 578T breast 111% | NCI/ADR-RES ovarian 103% | T-47D breast 103% | MDA-MB-435 melanoma 105% | SW-620 colon 110% | MCF7 breast 115% | HCT-116 colon 102% | HCC-2998 colon 102% | KM12 colon 96.1%

C[C@]12CC[C@H]3[C@@H](CC=C4c5nc(-c6ccc(Br)cc6)sc5CC[C@@]43C)[C@@H]1CC[C@@H]2O
inactive: MOLT-4 leukemia 89.2% | SR leukemia 98.2% | RPMI-8226 leukemia 54.6% | OVCAR-8 ovarian 106% | OVCAR-5 ovarian 90% | OVCAR-4 ovarian 95.1% | SK-OV-3 ovarian 95.1% | IGROV1 ovarian 99.1% | OVCAR-3 ovarian 103% | HS 578T breast 74% | NCI/ADR-RES ovarian 99.5% | T-47D breast 92.6% | BT-549 breast 82.8% | MDA-MB-435 melanoma 96.1% | SW-620 colon 108% | MCF7 breast 87.2% | HCT-116 colon 84.9% | HCC-2998 colon 110% | KM12 colon 102%

C[C@]12CCc3sc(Nc4ccc(O)cc4)nc3C1=CC[C@@H]1[C@@H]2CC[C@]2(C)C(=O)CC[C@@H]12
active: SR leukemia 9.6% | RPMI-8226 leukemia -24.5% | OVCAR-3 ovarian -31.7% | SW-620 colon -32.2% | MCF7 breast 3.11% | HCT-116 colon -72.4%
inactive: MOLT-4 leukemia 11% | OVCAR-8 ovarian 35.9% | OVCAR-5 ovarian 117% | OVCAR-4 ovarian 57.1% | SK-OV-3 ovarian 108% | IGROV1 ovarian 13.1% | HS 578T breast 53.6% | NCI/ADR-RES ovarian 68.6% | T-47D breast 10.6% | MDA-MB-435 melanoma 35.3% | HCC-2998 colon 97.7% | KM12 colon 46.7%

O=S(OO)c1cc(Cl)c(O)c(Cl)c1 (stereo not given)
inactive: MOLT-4 leukemia 103% | SR leukemia 95.1% | RPMI-8226 leukemia 99.9% | OVCAR-8 ovarian 101% | OVCAR-5 ovarian 107% | OVCAR-4 ovarian 89.9% | SK-OV-3 ovarian 103% | IGROV1 ovarian 104% | OVCAR-3 ovarian 114% | HS 578T breast 104% | NCI/ADR-RES ovarian 101% | T-47D breast 87.6% | BT-549 breast 89.1% | MDA-MB-435 melanoma 97.1% | SW-620 colon 98.3% | MCF7 breast 78.6% | HCT-116 colon 105% | HCC-2998 colon 95.5% | KM12 colon 108%

COC12CC3(C)C(C4=CC(=O)OC4)CCC3(O)C3CCC4=CC(=O)CCC4(CO1)C32 (stereo not given)
inactive: MOLT-4 leukemia 119% | SR leukemia 117% | RPMI-8226 leukemia 118% | OVCAR-8 ovarian 99.9% | OVCAR-5 ovarian 99.5% | OVCAR-4 ovarian 105% | SK-OV-3 ovarian 117% | IGROV1 ovarian 98.6% | OVCAR-3 ovarian 118% | HS 578T breast 103% | NCI/ADR-RES ovarian 113% | T-47D breast 116% | MDA-MB-435 melanoma 106% | SW-620 colon 105% | MCF7 breast 98.1% | HCT-116 colon 101% | HCC-2998 colon 131% | KM12 colon 114%

N#CCC(=O)c1ccccc1
inactive: MOLT-4 leukemia 95.2% | SR leukemia 107% | RPMI-8226 leukemia 108% | OVCAR-8 ovarian 96.5% | OVCAR-5 ovarian 105% | OVCAR-4 ovarian 109% | SK-OV-3 ovarian 105% | IGROV1 ovarian 104% | OVCAR-3 ovarian 102% | HS 578T breast 107% | NCI/ADR-RES ovarian 104% | T-47D breast 99.4% | BT-549 breast 116% | MDA-MB-435 melanoma 101% | MCF7 breast 92.6% | HCT-116 colon 107% | HCC-2998 colon 71.2% | KM12 colon 90.8%

N#CCN(CC#N)[N+](=O)[O-]
inactive: MOLT-4 leukemia 114% | SR leukemia 100% | RPMI-8226 leukemia 97.2% | OVCAR-8 ovarian 109% | OVCAR-5 ovarian 103% | OVCAR-4 ovarian 111% | SK-OV-3 ovarian 104% | IGROV1 ovarian 121% | OVCAR-3 ovarian 108% | HS 578T breast 89.5% | NCI/ADR-RES ovarian 110% | T-47D breast 92.2% | MDA-MB-435 melanoma 108% | SW-620 colon 101% | MCF7 breast 93.3% | HCT-116 colon 96.8% | HCC-2998 colon 115% | KM12 colon 112%
